Most compounds without a hit are left out; they make up all but 10% or so of the library.
p97 ATPase inh – inhibitors of human p97 ATPase. P55072. recombinant p97 ATPase, Kinase-Glo ATP luminescence, 3 h. inhibition, % at 8 µM. 220,000 tested, 0.42% active. AID 1481; in the data active = inhibition above about 15%
bCat KO growth – beta-catenin-lacking colon tumor cell growth suppression; HCT116 beta-catenin knockout viability, CellTiter-Glo, 60 h; hits give low values; viability, % at 10 µM; 140,000 tested, 1.5% active;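 active = viability at or under a set limit, the compound median less 4 SD, cut at about 6% in these data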
Lmaj promast – Leishmania major promastigote growth inhibition | 200,000 tested, 9% active | Leishmania major promastigotes, resazurin fluorescence viability | AID 1063 | inhibition, % at 10 µM; in the data active = inhibition above about 50%;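 note: promastigotes grown with compound for 44 hours at 28 °C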
PTEN del growth – PTEN-deleted cell growth suppression; HCT116 PTEN-null viability, CellTiter-Glo, 60 h; hits give low values; viability, % at 10 µM; 140,000 tested, 1.2% active;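 active = viability at or below a set limit, 4 SD under the median of all tested compounds, cut at about 3.7% in these data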;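 note: PTEN knockout HCT116 line with beta catenin targeted HCT116 as companion control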
ROMK primary – modulates human ROMK potassium channel activity; P48048; Tet-inducible ROMK, thallium flux fluorescence; actives lie on both sides; B-score at 10 µM; 130,000 tested, 2% active;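 active = signal ratio slope over the read window, or its plate-corrected B-score, at least 3 SD from the plate mean, either direction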;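 note: B-score of the F/F0 ratio slope over 7 to 12 s after thallium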
Target sequence (P48048 whole entry, looked up): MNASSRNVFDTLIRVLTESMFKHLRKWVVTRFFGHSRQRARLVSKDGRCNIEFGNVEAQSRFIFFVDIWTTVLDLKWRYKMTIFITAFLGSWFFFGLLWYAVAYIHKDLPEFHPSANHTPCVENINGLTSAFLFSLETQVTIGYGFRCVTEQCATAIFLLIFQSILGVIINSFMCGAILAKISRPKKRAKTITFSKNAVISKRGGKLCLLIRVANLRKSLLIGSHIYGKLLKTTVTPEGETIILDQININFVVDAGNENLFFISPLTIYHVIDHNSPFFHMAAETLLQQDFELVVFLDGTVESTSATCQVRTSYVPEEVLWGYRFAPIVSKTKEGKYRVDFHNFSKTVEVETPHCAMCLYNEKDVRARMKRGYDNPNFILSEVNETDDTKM
Insulin prom inh – TRM-6 insulin promoter activity inhibition | TRM-6 cells (human fetal islet line), insulin promoter-eGFP reporter, imaging; reporter expression induced with tamoxifen | inhibition, % at 2 µM | 130,000 tested, 0.9% active;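 active = inhibition above the mean plus 3 SD, with well images judged a real hit on visual review, cut at about 60% in these data, passing the limit was not always enough; inconclusive = inhibition over the cutoff but images rejected on review; inactive = inhibition not above the cutoff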
ROMK retest – retested hit modulating human ROMK potassium channel. 3,000 tested, 54% active. ROMK thallium flux, fluorescence ratio; hits give low values. normalized thallium flux (F/F0 slope) at 10 µM. AID 1917. shares compounds with ROMK primary;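 active = Flux at 10 µM at least 3 SD below or above vehicle control mean in one or both replicates; inconclusive = no clear call, values can overlap the other calls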
A number is an active result; i = inactive; ? = inconclusive; nt = no result shown.

SMILES	p97 ATPase inh	bCat KO growth	Lmaj promast	PTEN del growth	ROMK primary	Insulin prom inh	ROMK retest
O=C(/C=C/c1c[nH]c2ccccc12)c1c(O)n(CCc2ccccc2)c(=O)[nH]c1=O	i	nt	nt	nt	nt	nt	0.04
COc1cccc(CNCCc2c[nH]c3ccccc23)c1OC	i	nt	i	nt	i	nt	nt
Fc1ccc(CCNCc2ccccc2Cl)cc1	i	i	i	i	i	i	nt
CCOc1cc(CNCCc2c[nH]c3ccccc23)cc(Cl)c1OC	i	nt	i	nt	-3.17	i	0.0611
CCOC(=O)c1ccc2c(c1)n(Cc1ccccc1)c(C)[n+]2CC	i	nt	i	nt	i	nt	nt
CN1c2ccc([N+](=O)[O-])cc2CC2(C(=O)NC(=O)N(c3ccc(Br)cc3)C2=O)C1c1ccccc1 (stereo not given)	i	i	75.5	i	nt	nt	i
CCOC(=O)[C@]1(C#N)[C@@H]2C=CC(C(C)=O)=CN2[C@@H](C(N)=O)[C@@H]1c1ccsc1	i	i	i	i	-3.58	i	0.0493
O=C1C2CCCN2C(c2cccnc2)N1c1nccs1 (stereo not given)	i	i	i	i	nt	nt	nt
Cc1ccc(N2C(=O)NC(=O)/C(=C\C=C\c3ccco3)C2=O)cc1C	i	i	100.1	i	-8.65	i	0.0392
Cc1cccc(-n2c(=S)[nH]c3ccccc3c2=O)n1	i	nt	i	nt	2.5	nt	i
NC1=Nc2ccccc2Oc2ccccc21	i	i	i	i	nt	i	0.0478
CN1C(=O)C(=Cc2ccccc2Oc2ccc(Cl)cc2)C(=O)N(C)C1=O	i	i	62.2	i	nt	i	i
C=CCN1C(=O)/C(=C\c2ccc(N3CCOCC3)o2)C(=O)NC1=S	i	i	i	i	-4.74	i	0.052
Cc1cccc(N2C(=O)NC(=O)/C(=C\C=C\c3ccco3)C2=O)c1	i	nt	nt	nt	-14.3	nt	0.0459
CN1C(=O)C(=Cc2coc3ccccc3c2=O)C(=O)N(C)C1=O	i	nt	nt	nt	nt	nt	nt
Cc1ccc(-n2c(O)c(C=NC3CCCC3)c(=O)[nH]c2=O)c(C)c1	i	i	i	i	nt	i	nt
CN(C)c1ccc(C(=O)c2ccc(N(C)C)cc2)cc1	i	i	i	i	i	nt	nt
CCC(C)n1c(O)c(C=Nc2cccc(C(F)(F)F)c2)c(=O)[nH]c1=S (stereo not given)	i	i	i	i	i	i	nt
COC(=O)CCCNC(=O)CN1CC(c2ccccc2)CC1=O (stereo not given)	i	i	i	i	nt	i	nt
CN1CCC(C)(O)C2CCCCC21 (stereo not given)	i	nt	i	nt	-11.1	i	i
CC(N=Cc1c(O)[nH]c(=O)[nH]c1=O)c1ccccc1 (stereo not given)	i	i	i	i	nt	nt	nt
O=C1NC(=O)C2(Cc3ccccc3N3CCCC32)C(=O)N1c1ccccc1 (stereo not given)	i	i	i	i	nt	i	nt
Cc1cc(C=C2C(=O)NC(=O)NC2=O)c(C)n1-c1cccnc1	i	nt	nt	nt	nt	nt	nt
O=C1NC(=O)C(=Cc2coc3ccc(O)cc3c2=O)C(=O)N1	i	nt	nt	nt	nt	nt	0.0428
CN(C)c1ccc(/C=C/[N+](=O)[O-])cc1	i	2.7	i	3.5	-4.11	i	0.037
SMILES	p97 ATPase inh	bCat KO growth	Lmaj promast	PTEN del growth	ROMK primary	Insulin prom inh	ROMK retest
O=C1NC(=O)C(=Cc2ccc3c(c2)OCO3)C(=O)N1	i	nt	i	nt	i	nt	nt
CN1C(=O)/C(=C/c2ccc(N3CCCCCC3)o2)C(=O)NC1=S	i	i	i	i	i	i	nt
C=CCN1C(=O)/C(=C/c2cc(C)n(-c3cccnc3)c2C)C(=O)NC1=S	i	i	99.3	i	-2.85	i	0.0669
CCCCC(=O)N/N=C/c1c(O)n(CC)c(=S)[nH]c1=O	i	i	i	i	1.88	i	i
C[C@H]1CC[C@H]2NCCN[C@H]2C1	i	nt	nt	nt	i	nt	nt
CN1C(=O)C(=Cc2ccccc2OCc2ccc(Cl)cc2)C(=O)N(C)C1=O	i	i	i	i	nt	i	nt
OCCOCC#CCN1CCOCC1	i	i	i	i	i	i	nt
CN1C(=O)C(=Cc2ccc(Sc3ccccc3)o2)C(=O)N(C)C1=O	i	nt	i	nt	-5.58	i	0.0565
C#CCOc1cc(C2C3=C(COC3=O)Nc3cc4c(cc32)OCO4)ccc1OC (stereo not given)	i	nt	i	nt	3.47	nt	i
C=CCn1c(O)c(C(C)=NCCc2c[nH]c3ccccc23)c(=O)[nH]c1=O	i	nt	nt	nt	i	nt	nt
CC1CCC(C(C)C)C(OC(=O)Cn2c(COc3ccccc3)[n+](C)c3ccccc32)C1 (stereo not given)	i	nt	nt	nt	-8.83	nt	0.0374
CC(=O)O[C@]1(c2ccccc2)CCN(C)[C@H]2CCCC[C@@H]21	i	i	i	i	i	i	nt
Cn1c(O)c(/C=C/C=Nc2ccccc2)c(=O)n(C)c1=O	i	i	i	i	nt	nt	0.0513
C/C(=C\c1ccc(N(C)C)cc1)[N+](=O)[O-]	i	i	100.4	2.1	-3.68	nt	0.0512
Cn1c(O)c(C=NCCN2CCOCC2)c(=O)[nH]c1=S	i	nt	nt	nt	nt	nt	nt
COC(=O)C1C=C2c3cccc4[nH]cc(c34)CC2N(C)C1 (stereo not given)	i	nt	nt	nt	nt	nt	0.0542
CN(C)C(Cc1ccccc1)C(=O)c1ccccc1 (stereo not given)	i	i	i	i	nt	i	i
Fc1ccccc1CCNCc1cccc2ccccc12	i	i	77.4	i	-3.61	i	0.0567
O=C(c1ccc2c(c1)ncn2C1CCCCC1)N1CCC2(CC1)OCCO2	i	i	i	i	2.41	i	i
C/C(=N\Nc1ccccc1)c1c(O)n(Cc2ccccc2)c(=O)[nH]c1=O	i	i	i	i	i	nt	nt
Cc1ccc(-n2cc(CNC(C)Cc3cnccn3)c(-c3cccc(C)c3)n2)cc1 (stereo not given)	i	nt	65.1	nt	-3.57	nt	0.0605
O=C1NC(=O)N(c2ccccc2)C(=O)/C1=C/C=C/c1ccco1	i	nt	nt	nt	-9.61	nt	0.0461
C=CCn1c(=O)c(C=Nc2cccnc2Cl)c(O)n(CCCC)c1=O	i	i	i	i	i	i	nt
Clc1ccc(C2NCCc3[nH]cnc32)cc1 (stereo not given)	i	i	i	i	nt	nt	nt
Cc1c(CCN)ccc2c1[nH]c1ccccc12	i	nt	nt	nt	-3.23	nt	0.0656
SMILES	p97 ATPase inh	bCat KO growth	Lmaj promast	PTEN del growth	ROMK primary	Insulin prom inh	ROMK retest
COc1ccc(OC)c(N2Cc3ccccc3C2=N)c1	i	nt	i	nt	i	i	nt
O=C1NC(=O)C(=Cc2cn(CCOc3ccc4c(c3)OCO4)c3ccccc23)C(=O)N1	i	i	i	i	-5.61	i	?
CCOP(=O)(OCC)C1(O)C(=O)Nc2ccc(Br)cc21 (stereo not given)	i	i	i	i	i	i	nt
Cc1ccc(N2C(=O)NC(=O)/C(=C\C=C\c3ccco3)C2=O)cc1	i	nt	nt	nt	nt	nt	nt
C=CCn1c(O)c(C(C)=Nc2ccc(C(=O)O)cc2)c(=O)[nH]c1=O	i	nt	nt	nt	nt	nt	nt
CN1C(=O)/C(=C/C=C/c2ccco2)C(=O)NC1=S	i	nt	nt	nt	i	nt	nt
O=C(Cn1ccc2ccccc2c1=O)NCC(=O)N1CCC2(CC1)OCCO2	i	nt	i	nt	i	nt	nt
C=C1C[C@]2(O)[C@@]3(C)CCC(=O)C(C)(C)C3=C(O)C(=O)[C@@]2(C)[C@@H]2C(=O)O[C@@](C)(C(=O)OC)C(=O)[C@@]12C	i	nt	i	nt	nt	nt	nt
CCN1C(=O)C(=Cc2ccc(N3CCOCC3)o2)C(=O)N(CC)C1=S	i	nt	nt	nt	nt	nt	0.0545

Assay outcomes as filed in PubChem BioAssay.
